Sampled rows, rich in hits. Any-hit rate of the full collection: about 0.83%.
Pf gamet viab: kills late stage P. falciparum gametocytes. P. falciparum stage V gametocytes, ATP luminescence, 24 h. inhibition, % at 10.9 µM. hit rate 0.065% among 150,000;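 active = inhibition above the mean plus 3 SD of compounds within the control limits, set per campaign, cut at about 38% in these data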
S1P4 ag: agonists of human S1P4 receptor; O95977; activation, % at 4.98 µM; S1P4-expressing cell line, agonist reporter assay; AID 1509; hit rate 0.35% among 220,000; in the data active = activation above about 11%
Hsp70 activator: switches on Hsp70 transcription; HeLa Hsp70 promoter luciferase reporter, luminescence; scaled: vehicle 0, proteasome-inhibitor control 100%; activation, % at 10 µM; hit rate 0.04% among 200,000; AID 1203;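 active = activation above the mean across all tested compounds plus 3 SD, cutoff set per campaign, cut at about 5.5% in these data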
S1P4 antagonist: antagonists of human S1P4 receptor. S1P4-expressing cells, antagonist mode, reporter read-out. O95977. inhibition, % at 4.98 µM. hit rate 0.26% among 220,000; in the data active = inhibition above about 29%
S1P3 antagonist: antagonists of human S1P3 receptor; CHO S1P3 NFAT-BLA reporter, FRET fluorescence, antagonist mode; hit rate 0.27% among 170,000; AID 485; inhibition, % at 4.98 µM;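 active = inhibition above the plate cutoff, the mean inhibition of test wells on that plate plus 3 SD, cut at about 28% in these data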;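 note: cells challenged with S1P at its EC80 of 0.8 µM; blue over green emission ratio from cleaved BLA substrate after 4 h stimulation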
S1P4 ag conf: confirmation of human S1P4 receptor agonists; shares compounds with S1P4 ag; S1P4 agonist cell-based reporter assay; activation, % at 4.98 µM; hit rate 7% among 740; AID 1523; in the data active = activation above about 12%
S1P1 agonist: activates human S1P1, counter-screen for S1P4 agonists | S1P1 agonist cell-based assay, activation | activation, % at 4.98 µM | shares compounds with S1P4 ag | hit rate 4% among 740; in the data active = activation above about 21%
Target sequence (P21453 whole entry, looked up): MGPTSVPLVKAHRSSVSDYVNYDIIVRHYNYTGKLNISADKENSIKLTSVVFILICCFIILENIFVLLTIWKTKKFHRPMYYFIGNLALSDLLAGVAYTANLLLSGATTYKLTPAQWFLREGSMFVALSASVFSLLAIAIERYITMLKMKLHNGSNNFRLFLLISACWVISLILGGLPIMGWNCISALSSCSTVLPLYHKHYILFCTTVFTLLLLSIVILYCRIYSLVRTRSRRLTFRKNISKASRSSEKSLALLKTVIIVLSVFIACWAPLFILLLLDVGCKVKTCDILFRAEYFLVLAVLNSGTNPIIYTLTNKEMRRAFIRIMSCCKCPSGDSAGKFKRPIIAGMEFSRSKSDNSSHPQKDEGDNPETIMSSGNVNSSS
Of the large screens only hits and unclear results are named; the others gave an inactive call (follow-up assays come after a bar, where shown).

O=C(N/N=C\c1ccc(O)c([N+](=O)[O-])c1)c1ccccc1-n1cccc1	S1P4 ag 16 (no result: Pf gamet viab) | S1P4 ag conf inactive | S1P1 agonist inactive
CC(=O)C1=C(C)NC(SCC(=O)c2ccc(Cl)cc2Cl)=C(C#N)C1c1ccco1 (configuration not stated)	S1P4 ag 24 (no result: Pf gamet viab) | S1P4 ag conf 26 | S1P1 agonist inactive
CCn1cc(C(=O)NC2CCCCCC2)c(=O)c2ccc(C)nc21	none (no result: S1P4 ag, Hsp70 activator, S1P4 antagonist, S1P3 antagonist)
O=C(NC(Nc1nc2ccc([N+](=O)[O-])cc2s1)(C(F)(F)F)C(F)(F)F)c1cccnc1	none
CCC(C)[C@H](NC(=O)OC(C)(C)C)C(=O)N/N=C/c1ccc2cc(OC)ccc2n1 (some centres not stated)	S1P4 ag 90 | S1P4 ag conf inactive | S1P1 agonist inactive
CCOCCCn1c(=NC(C)=O)c(C#N)cc2c(=O)n3ccccc3nc21	S1P4 ag 25 (no result: Hsp70 activator) | S1P4 ag conf inactive | S1P1 agonist inactive
CCOC(=O)c1cn(CC)c2cc(N3CCOCC3)c(F)cc2c1=O	S1P4 ag 13.7 | S1P4 ag conf inactive | S1P1 agonist inactive
COc1cccc(Oc2cc(Cl)nc(N)n2)c1	none (no result: S1P4 ag, Hsp70 activator, S1P4 antagonist, S1P3 antagonist)
COc1ccccc1-n1c(SCC(N)=O)nnc1-c1ccc(S(=O)(=O)N2CCCCC2)cc1	S1P4 ag 22.9 | S1P4 ag conf inactive | S1P1 agonist inactive
CCOC(=O)c1c(NC(=O)COC(=O)c2cc(OC)c(OC)cc2[N+](=O)[O-])sc(C)c1C	S1P4 ag 17 | S1P4 ag conf inactive | S1P1 agonist inactive
COc1ccc(OCCOCCOc2ccc(C)cc2[N+](=O)[O-])cc1	S1P4 ag 30 | S1P4 ag conf inactive | S1P1 agonist inactive
NNC(=O)CS(=O)(=O)c1ccc(Cl)cc1	none (no result: Hsp70 activator)
Cc1nn(C)cc1/C=N/NC(=S)Nc1ccc(Cl)cc1Cl	S1P4 ag 15.4 | S1P4 ag conf inactive | S1P1 agonist inactive
Cc1cc(C(=O)CN2C(=O)NC(C)(CC(C)C)C2=O)c(C)n1-c1ccc2c(c1)OCO2 (configuration not stated)	S1P4 ag 13 (no result: Pf gamet viab) | S1P4 ag conf inactive | S1P1 agonist inactive
Cc1ccccc1/C=N\NC(=O)c1ccc(Cn2cccn2)o1	S1P4 ag 47 (no result: Pf gamet viab) | S1P4 ag conf inactive | S1P1 agonist inactive
CN(C)CCCNS(=O)(=O)c1ccc(N2CCC(c3ccc(Cl)cc3)=N2)cc1	S1P4 ag 96 (no result: S1P3 antagonist) | S1P4 ag conf 59 | S1P1 agonist 153
CCOC(=O)c1cc2c(=O)n3ccccc3nc2n(CCOC)c1=NC(=O)c1ccncc1	S1P4 ag 18 (no result: S1P3 antagonist) | S1P4 ag conf inactive | S1P1 agonist inactive
CC(=O)Nc1ccccc1C(=O)C(=O)O	S1P4 ag 13 (no result: Pf gamet viab, S1P3 antagonist) | S1P4 ag conf inactive | S1P1 agonist inactive
CC(C)=CCN1CCN(Cc2cnc(-c3ccccc3)s2)CC1CCO (configuration not stated)	none
CCOc1ccc(S(=O)(=O)N2CN3CCN(C3)C2)cc1	none (no result: S1P4 ag, Hsp70 activator, S1P4 antagonist, S1P3 antagonist)
CCc1ccc(NC(=S)N(CCN2CCOCC2)Cc2ccccc2F)cc1	none
O=S(=O)(c1ccc(Oc2ccc(S(=O)(=O)N(CCO)CCO)cc2)cc1)N(CCO)CCO	none
Cc1cc2cc3c(cc2nc1SCC(=O)O)CCC3	S1P4 ag 43 | S1P4 ag conf inactive | S1P1 agonist inactive
CCOC(=O)c1sc(N)c(C(=O)Nc2ccccc2)c1C	none
COc1ccc(C=C2C(=O)c3ccccc3C2=O)cc1O	none
O=C1NC(c2ccco2)Nc2sc3c(c21)CCN(Cc1ccccc1)C3 (configuration not stated)	S1P4 ag 15.4 (no result: Pf gamet viab) | S1P4 ag conf inactive | S1P1 agonist inactive
CS(=O)(=O)N1CCc2cc(C(=O)N3CCOCC3)ccc21	S1P4 ag 26.9 | S1P4 ag conf inactive | S1P1 agonist inactive
O=C(/C=C/c1ccccc1F)c1cccc([N+](=O)[O-])c1	none
CCOc1cc(Cl)c(CNCCCN2CCOCC2)cc1OC	none (no result: S1P4 ag, Hsp70 activator, S1P4 antagonist, S1P3 antagonist)
COc1ccccc1C1CC(c2ccco2)=NN1S(C)(=O)=O (configuration not stated)	S1P4 ag 30 | S1P4 ag conf inactive | S1P1 agonist inactive
COc1ccc(CCC(=O)N2CCCSC2=Nc2ccc(C(C)=O)cc2)cc1	S1P4 ag 23.5 | S1P4 ag conf inactive | S1P1 agonist inactive
COc1ccc([N+](=O)[O-])cc1NC(=O)Cc1ccc(Cl)cc1	S1P4 ag 15 (no result: Pf gamet viab) | S1P4 ag conf inactive | S1P1 agonist inactive
Cc1cccc(C)c1Nc1nnc(SCC(=O)c2ccc(Br)s2)s1	S1P4 ag 34 | S1P4 ag conf inactive | S1P1 agonist inactive
O=C(CCSc1ccccc1)NCc1cccnc1	S1P4 ag 11 | S1P4 ag conf inactive | S1P1 agonist inactive
CC(C)c1cc(C(=O)OCC(=O)NC(=O)NCc2ccco2)c(O)c(C(C)C)c1	S1P4 ag 43.6 | S1P4 ag conf 36.0 | S1P1 agonist inactive
CS(=O)(=O)N(CCC#N)Cc1ccc(/C=C2\C(=O)Nc3ccccc32)o1	none
Cn1c2ccccc2n2c(=O)c(=O)n(CC(=O)c3ccc(Cl)cc3)nc12	none
CN(c1cccc(Cl)c1)S(=O)(=O)c1cccc(C(=O)Nc2nc3ccccc3[nH]2)c1	none (no result: Pf gamet viab)
Cc1nc(Cl)c2c(n1)NC1=C(O2)C(=O)CCC1	S1P4 ag 14.2 | S1P4 ag conf inactive | S1P1 agonist inactive
CC(=O)c1nnn(-c2c(F)cccc2F)c1C	none (no result: Hsp70 activator)
COc1ccc2nc(NC(=O)Cn3cnc4ccccc4c3=O)sc2c1	none (no result: Hsp70 activator)
CCn1nc(C)c(/C=N/NC(=S)Nc2ccc(Cl)cc2Cl)c1C	none
CC(=O)Nc1ccc(C(=O)N/N=C/c2ccccc2OCc2ccccc2)cc1	S1P4 ag 18.6 | S1P4 ag conf inactive | S1P1 agonist inactive
CCC(C)Sc1nc2c(c(=O)[nH]c(=O)n2C)n1CCc1ccccc1 (configuration not stated)	none
C#Cc1cccc(-n2nnc(C(C)=O)c2C)c1	S1P4 ag 68 (no result: Hsp70 activator) | S1P4 ag conf inactive | S1P1 agonist inactive
CCOC(=O)C1(Cc2ccc(Cl)cc2)CCN(C(=O)CCc2ccncc2)CC1	S1P4 ag 19 | S1P4 ag conf inactive | S1P1 agonist inactive
Cc1ccc(F)cc1NC(=O)N1c2ccccc2NC(=O)CC1C (configuration not stated)	none (no result: Hsp70 activator)
Cc1ccc(OCC(=O)Nc2ccccc2[N+](=O)[O-])c(Br)c1	none
CC(=O)Nc1ccccc1O	none (no result: Pf gamet viab)
CCOC(=O)c1cc(COc2cc(Cl)cc(Cl)c2)on1	none (no result: Pf gamet viab, Hsp70 activator)
CSCCCN1CCCC(CO)(Cc2ccccc2F)C1 (configuration not stated)	none (no result: S1P4 ag, Hsp70 activator, S1P4 antagonist, S1P3 antagonist)
Cc1cc(=S)cc(C)n1CCO	S1P4 ag 11.2 | S1P4 ag conf inactive | S1P1 agonist inactive
Cc1ccc(C(=O)/C=C2/NC(=O)CS2)cc1	S1P4 ag 19.9 (no result: Pf gamet viab, S1P3 antagonist) | S1P4 ag conf inactive | S1P1 agonist inactive
O=C(Nc1ccc(N2CCN(C(=O)c3ccc(Cl)cc3)CC2)cc1)c1ccc([N+](=O)[O-])o1	none
CCc1nnc(NC(=O)c2ccc(Cl)c(S(=O)(=O)N3CCc4ccccc4C3)c2)s1	S1P4 ag 19.9 | S1P4 ag conf inactive | S1P1 agonist inactive

Screening data (PubChem BioAssay)
